# Test results: PubChem BioAssay (NCATS)
# “And” between values parts separate entries of the source, which are not always exact repeats. Identical values can stand only once. Inconclusive results are not listed. More than one record can exist for a structure, and the calls need not agree. Values without a mark were called inactive. The source made the active and inactive calls. Unless noted, calls come from the whole dose curve; as a rule, active = well fitted curve in the direction sought with a large enough effect; inconclusive = small, poorly fitted or top-dose-only effect, or another doubt; inactive = no such curve, though single readings can be large; an effect the other way counts as inactive or inconclusive.
# Legend:
# [1] = biological target: Cellular tumor antigen p53 (Homo sapiens) (UniProt P04637); assay: Primary qHTS for small molecule compounds that upregulate eGFP-tagged delta133p53alpha (in N-terminal) cells. (AID 2060322); conditions: NCI-H358 eGFP-delta133p53alpha fluorescence, 24 h; activation: hits give high values; note: nearly all actives have a fitted effect of over 75% in size; note: potency is the fitted concentration of half-maximal effect;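 for activation: series mostly up to about 56 µM; 0% = DMSO vehicle and 100% = reference activator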
# Summary of the method: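 NCI-H358 cells pre-induced 24 h with 10 ng/ml doxycycline to express N-terminal eGFP-delta133p53alpha, then dosed 24 h at 37C without doxycycline; fixed, Hoechst-stained, GFP intensity by laser scanning cytometry, normalized to DMSO (0%) and 57.5 uM 5-azacytidine (100%).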
# [2] = biological target: Cellular tumor antigen p53 (Homo sapiens) (UniProt P04637); assay: Primary qHTS for small molecule compounds that upregulate eGFP-tagged delta133p53alpha (in C-terminal) cells. (AID 2060324); note: potency is the fitted concentration of half-maximal effect
# Summary of the method: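 In this qHTS, GFP-tagged delta133p53alpha levels are measured in fixed NCI-H358 cells after 24 h compound exposure at 37 °C. The cells are pre-induced with 100 ng/ml doxycycline, and signal is normalized to DMSO-treated wells as 0%.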
# [3] = biological target: Aldehyde dehydrogenase, mitochondrial (Homo sapiens) (UniProt P05091); assay: qHTS for Inhibitors of the Aldehyde Dehydrogenase Family (ALDH2) Validation screens (AID 2061302; active = well fitted inhibition curve with a large enough effect; title and protocol of this record describe different tests;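 note: plate controls were DMSO vehicle for no effect and maximal DPI positive control response for full effect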)
# [4] = biological target: Retinaldehyde dehydrogenase 3 (Homo sapiens) (UniProt P47895); assay: qHTS for Inhibitors of the Aldehyde Dehydrogenase Family (ALDH1A3) Validation screen (AID 2061312); note: % is set by controls: 0 for no effect and ±100 for the full control effect; nearly all actives have a fitted effect of over 45% in size
# [5] = BET inhibitor-based combinations targeting novel dependencies in MECOM-rearranged (r) AML: SET-2 cell line (AID 2202231); conditions: SET-2 AML cells viability, CellTiter-Glo luminescence, 48 h; viability: hits give low values, concentration not given here; note: nearly all actives have a fitted effect of over 35% in size; note: potency is the fitted concentration of half-maximal effect;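 for viability: plate controls were DMSO treated cells for no effect and wells without cells for full effect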
# Summary of the method: (§1)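 500 cells/well; 11-pt dose curve; 48 h, standard incubator; CellTiter-Glo luminescence after 15 min RT; DMSO/empty-well normalization; AUC plus Z-AUC (mean-centered within each line).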
# [6] = BET inhibitor-based combinations targeting novel dependencies in MECOM-rearranged (r) AML: OCI-AML3 cell line (AID 2202232); conditions: Potency: OCI-AML3 viability; note: nearly all actives have a fitted effect of over 35% in size; note: potency is the fitted concentration of half-maximal effect
# Summary of the method: as §1
# [7] = BET inhibitor-based combinations targeting novel dependencies in MECOM-rearranged (r) AML: MV-4-11 cell line (AID 2202233); note: nearly all actives have a fitted effect of over 45% in size; note: potency is the fitted concentration of half-maximal effect
# Summary of the method: (§2)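 Cells were plated at 500 per well and exposed to each drug across an 11-point dose range for 48 hr at standard incubator conditions. Viability was read by CellTiter-Glo luminescence, and activity was expressed as AUC and per-cell-line Z-transformed AUC.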
# [8] = BET inhibitor-based combinations targeting novel dependencies in MECOM-rearranged (r) AML: HNT-34 cell line (AID 2202234); note: nearly all actives have a fitted effect of over 35% in size; note: potency is the fitted concentration of half-maximal effect
# Summary of the method: as §2
# [9] = BET inhibitor-based combinations targeting novel dependencies in MECOM-rearranged (r) AML: UCSD-AML1 cell line (AID 2202235); note: nearly all actives have a fitted effect of over 40% in size; note: potency is the fitted concentration of half-maximal effect
# Summary of the method: as §2
# [10] = BET inhibitor-based combinations targeting novel dependencies in MECOM-rearranged (r) AML: AML-191 cell line (AID 2202236; note: nearly all actives have a fitted effect of over 35% in size; note: potency is the fitted concentration of half-maximal effect)
# Summary of the method: as §1
# [11] = BET inhibitor-based combinations targeting novel dependencies in MECOM-rearranged (r) AML: AML-194 cell line (AID 2202237;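 note: plate controls were vehicle wells for no effect and wells without cells for full effect; nearly all actives have a fitted effect of over 40% in size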)
# Summary of the method: as §1
# [12] = biological target: Aldehyde dehydrogenase, mitochondrial (Homo sapiens) (UniProt P05091); assay: qHTS for Inhibitors of the Aldehyde Dehydrogenase Family (ALDH2) Primary screen (AID 2061308);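 note: plate controls were vehicle for no effect and reference inhibitor for full effect; nearly all actives have a fitted effect of over 55% in size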
# [13] = biological target: Retinaldehyde dehydrogenase 3 (Homo sapiens) (UniProt P47895); assay: qHTS for Inhibitors of the Aldehyde Dehydrogenase Family (ALDH1A3) Primary screen (AID 2061315);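 note: plate controls were DMSO vehicle for no effect and reference inhibitor for full effect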
# Cellular tumor antigen p53 (Homo sapiens), sequence (P04637 whole entry, looked up): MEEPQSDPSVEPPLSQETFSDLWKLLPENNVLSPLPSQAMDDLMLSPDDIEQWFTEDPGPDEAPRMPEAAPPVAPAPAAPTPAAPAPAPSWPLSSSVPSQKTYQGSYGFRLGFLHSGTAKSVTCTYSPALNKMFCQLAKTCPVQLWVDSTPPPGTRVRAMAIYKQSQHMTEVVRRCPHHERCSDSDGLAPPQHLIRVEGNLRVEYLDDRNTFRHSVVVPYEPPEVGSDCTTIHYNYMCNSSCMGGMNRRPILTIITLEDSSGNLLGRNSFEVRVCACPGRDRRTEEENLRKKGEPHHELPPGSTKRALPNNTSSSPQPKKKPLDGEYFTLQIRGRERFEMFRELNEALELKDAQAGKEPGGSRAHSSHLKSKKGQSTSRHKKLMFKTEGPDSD
structure (smiles),measurement,setting,value
Nc1nc(N)c(-c2ccccc2)s1,activation,[1],-14.1%
Nc1ncnc2c1ncn2[C@@H]1O[C@H](COP(=O)(O)O)[C@@H](O)[C@H]1O,activation,[1],5.08%
C[C@@H]1CC=CC=CC=CC=C[C@@H](O[C@@H]2O[C@H](C)[C@@H](O)[C@H](N)[C@H]2O)C[C@@H]2O[C@](O)(C[C@@H](O)C[C@@H]3O[C@@H]3C=CC(=O)O1)C[C@H](O)[C@@H]2C(=O)O,activation,[1],-2.86%
O=C(Nc1ccc(Cl)cc1)Nc1ccc(Cl)c(Cl)c1,activation,[1],0.565%
CC(C)Nc1cccnc1N1CCN(C(=O)c2cc3cc(NS(C)(=O)=O)ccc3[nH]2)CC1,activation,[1],-10.7%
CN(C)CCn1nnnc1SCC1=C(C(=O)O)N2C(=O)[C@@H](NC(=O)Cc3csc(N)n3)[C@H]2SC1,activation,[1],-0.565%
CCC(C)(CN(C)C)OC(=O)c1ccccc1 (stereo unspecified),activation,[1],-10.9%
[O-][n+]1cccc(CO)c1,activation,[1],20.1%
O=S(=O)(O)c1ccc2nc(-c3ccccc3)[nH]c2c1,activation,[1],23.2%
OC[C@H]1O[C@@H](Oc2cc(O)cc(C=Cc3ccc(O)cc3)c2)[C@H](O)[C@@H](O)[C@H]1O,activation,[1],9.98%
CC[C@H]1CN2CCc3cc(OC)c(OC)cc3[C@@H]2C[C@@H]1C[C@H]1NCCc2cc(OC)c(OC)cc21,Potency,[1],0.617 µM (active)
same,activation,[1],20.5%
same,Potency,[2],0.151 µM (active)
same,Potency,[3],inactive
same,Potency,[4],inactive
same,Potency,[5],0.372 µM (active)
same,Potency,[6],0.468 µM (active)
same,Potency,[7],0.235 µM (active)
same,Potency,[8],0.332 µM (active)
same,Potency,[9],0.372 µM (active)
same,Potency,[10],0.417 µM (active)
NC(=O)NO,Potency,[1],30.6 µM (active)
same,activation,[1],-16.4% and -32.9%
same,Potency,[2],inactive
same,Potency,[3],inactive
same,Potency,[4],inactive
same,viability,[5],114%
same,Potency,[6],inactive
same,Potency,[7],inactive
same,Potency,[8],inactive
same,Potency,[9],inactive
same,Potency,[10],inactive
same,Potency,[11],inactive
CS(=O)(=O)c1cccc(CNc2nc(Nc3ccc4c(c3)CCC(=O)N4)ncc2C(F)(F)F)c1,Potency,[1],21.3 µM (active)
same,activation,[1],-20.3% and 55.5%
same,Potency,[3],inactive
same,Potency,[12],inactive
same,Potency,[4],inactive
same,Potency,[13],inactive
same,Potency,[5],16.6 µM (active)
same,Potency,[6],20.9 µM (active)
same,Potency,[7],0.209 µM (active)
same,Potency,[8],9.34 µM (active)
same,Potency,[9],10.5 µM (active)
same,Potency,[10],9.34 µM (active)
CO[C@@]1(NC(=O)CSC[C@@H](N)C(=O)O)C(=O)N2C(C(=O)O)=C(CSc3nnnn3C)CS[C@@H]21,activation,[1],13.4%
CNCC[C@H](Oc1cccc2ccccc12)c1cccs1,Potency,[1],17.4 µM (active)
same,activation,[1],8.04%
CCC(=O)Oc1ccc2c(c1)CC[C@@H]1[C@@H]2CC[C@@]2(C)[C@H]1C[C@@H](OC(=O)CC)[C@@H]2OC(=O)CC,activation,[1],-8.47%
C[C@H](O)C(=O)Nc1c(I)c(C(=O)NC(CO)CO)c(I)c(C(=O)NC(CO)CO)c1I,activation,[1],10.9%
Oc1ccc(-c2nc(-c3ccc(F)cc3)c(-c3ccncc3)[nH]2)cc1,Potency,[1],38.5 µM (active)
same,activation,[1],9.98% and -12.3%
same,Potency,[2],inactive
same,Potency,[3],inactive
same,Potency,[4],inactive
same,Potency,[7],18.6 µM (active)
